Screens as filed in PubChem.
This is a sample that favours compounds with a hit; in the whole collection about 5.5% have one here.
Sfp inh = Sfp phosphopantetheinyl transferase inhibition. AID 1490. 310,000 tested, 3.5% active. Potency, µM, most hits filed as inhibitors. Biochemical Sfp PPTase activity, qHTS. Q9F4F7;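 note: the enzyme is Sfp with the accession as filed and its product quenches rhodamine fluorescence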
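Buffer: 50 mM Hepes-Na pH 7.6, 10 mM MgCl2, 0.01% Nonidet P-40, 0.01% BSA. Enzyme 15 nM, pre-exposed to compound 15 min; substrates then added and fluorescence change tracked over 30 min.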
ELG1 DNA repair = ELG1-dependent DNA repair inhibition | HEK293T ELG1-luciferase reporter, luminescence, 16 h; DNA damage induced by 5-fluorouridine | Potency, µM (titrated, usually from 46.1 µM), usual class: inhibitors | 330,000 tested, 2.3% active | AID 504467; note: nearly all actives have a fitted effect of over 55% in size
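Reporter activity after DNA damage by 5-fluorouridine is monitored. Compound-treated cells incubate 16 hr at 37 °C, then ONE-Glo is added for 30 min before luminescence reading.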
Giardia kill = kills Giardia lamblia; Giardia lamblia trophozoite viability; 340,000 tested, 0.15% active; activity change, % at 7.66 µM, hits read low; in the data active = activity change below about -80%; inconclusive = between about -30% and that limit;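 note: parasites exposed to compound for two days anaerobically before the ATP read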
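Luminescence from cellular ATP indicates surviving trophozoites (100 cells/well) following 48 hrs anaerobic compound treatment at 37 deg C; signal develops 15-30 min at room temperature.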
Coupling enz = counter-screen for Giardia aldolase inhibitors: coupling enzyme system. coupling enzyme system counterscreen, AmpLite Red fluorescence. activity change, negative = inhibition, % at 58.2 µM, hits read low. 290,000 tested, 0.67% active. AID 2472; in the data active = activity change below about -30%
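First, compound is pin-transferred into glyceraldehyde-3-phosphate coupling-enzyme reagent at 57.5 uM final and held 10 min at RT. Next, substrate, coupling system and AmpLite Red are added. After 20 min RT, fluorescence (525/598 nm) is read.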
ELG1 FLuc counter = luciferase inhibition in cell-free luciferin readout for ELG1 hits | shares compounds with ELG1 DNA repair | cell-free firefly luciferase luminescence counter-screen, ViewLux | Potency, µM (titrated, usually from 46.1 µM), most hits filed as inhibitors | 350 tested, 3% active
ELG1 Luc conf = confirmation of human ELG1-dependent DNA repair inhibitors | shares compounds with ELG1 DNA repair | HEK293T ELG1-luciferase levels, luminescence; cells co-treated with 5-fluorouridine | Potency, µM (top dose mostly 46.1 µM), actives largely listed as inhibitors | 670 tested, 68% active; note: nearly all actives have a fitted effect of over 55% in size
Target sequence (Q96QE3 whole entry, looked up): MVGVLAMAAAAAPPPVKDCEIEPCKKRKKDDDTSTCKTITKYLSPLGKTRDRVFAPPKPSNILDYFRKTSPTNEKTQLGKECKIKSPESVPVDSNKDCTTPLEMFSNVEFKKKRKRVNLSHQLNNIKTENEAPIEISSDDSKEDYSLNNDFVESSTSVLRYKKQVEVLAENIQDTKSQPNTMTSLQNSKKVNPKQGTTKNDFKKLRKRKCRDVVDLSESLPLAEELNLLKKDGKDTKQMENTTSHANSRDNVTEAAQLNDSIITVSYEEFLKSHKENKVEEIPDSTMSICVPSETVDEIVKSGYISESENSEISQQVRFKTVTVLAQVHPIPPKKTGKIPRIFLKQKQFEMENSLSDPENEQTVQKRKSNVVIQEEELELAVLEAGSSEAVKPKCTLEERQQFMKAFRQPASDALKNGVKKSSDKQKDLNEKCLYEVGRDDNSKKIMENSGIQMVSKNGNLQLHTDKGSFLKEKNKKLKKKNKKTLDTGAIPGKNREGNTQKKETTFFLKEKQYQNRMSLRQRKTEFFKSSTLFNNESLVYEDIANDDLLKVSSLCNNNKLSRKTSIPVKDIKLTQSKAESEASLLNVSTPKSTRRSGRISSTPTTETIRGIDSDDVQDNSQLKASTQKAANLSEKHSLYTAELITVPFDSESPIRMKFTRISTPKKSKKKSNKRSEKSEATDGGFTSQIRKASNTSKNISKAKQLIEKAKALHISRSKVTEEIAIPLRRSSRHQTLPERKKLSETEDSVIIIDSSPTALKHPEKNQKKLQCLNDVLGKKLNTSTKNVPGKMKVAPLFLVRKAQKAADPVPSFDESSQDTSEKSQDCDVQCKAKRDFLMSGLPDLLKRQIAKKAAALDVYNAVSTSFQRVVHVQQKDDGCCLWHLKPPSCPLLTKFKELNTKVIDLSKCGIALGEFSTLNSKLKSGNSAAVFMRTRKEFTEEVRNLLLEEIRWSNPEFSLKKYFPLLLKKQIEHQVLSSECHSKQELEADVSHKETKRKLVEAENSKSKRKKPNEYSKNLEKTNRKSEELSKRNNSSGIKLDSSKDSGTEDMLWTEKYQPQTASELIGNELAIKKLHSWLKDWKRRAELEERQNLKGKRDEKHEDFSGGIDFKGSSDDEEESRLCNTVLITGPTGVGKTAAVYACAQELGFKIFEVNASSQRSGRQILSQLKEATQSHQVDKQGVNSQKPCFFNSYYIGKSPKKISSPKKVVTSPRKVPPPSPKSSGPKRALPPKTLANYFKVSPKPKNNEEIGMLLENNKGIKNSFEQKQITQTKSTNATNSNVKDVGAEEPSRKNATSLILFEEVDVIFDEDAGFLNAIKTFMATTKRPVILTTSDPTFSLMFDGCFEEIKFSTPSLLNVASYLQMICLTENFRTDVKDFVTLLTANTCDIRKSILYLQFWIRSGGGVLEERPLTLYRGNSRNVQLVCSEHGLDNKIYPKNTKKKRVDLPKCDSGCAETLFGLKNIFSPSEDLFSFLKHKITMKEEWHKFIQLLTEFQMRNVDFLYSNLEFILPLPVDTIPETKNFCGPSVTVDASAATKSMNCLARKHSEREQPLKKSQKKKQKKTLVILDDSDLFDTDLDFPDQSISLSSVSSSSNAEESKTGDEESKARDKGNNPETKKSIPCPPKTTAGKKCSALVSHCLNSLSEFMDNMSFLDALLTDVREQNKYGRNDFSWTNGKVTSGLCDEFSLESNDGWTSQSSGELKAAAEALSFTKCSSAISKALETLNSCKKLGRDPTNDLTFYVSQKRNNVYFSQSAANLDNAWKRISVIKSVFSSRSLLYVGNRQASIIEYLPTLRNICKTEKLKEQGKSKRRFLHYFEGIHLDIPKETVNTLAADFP
ELG1-Luc MMS = confirmation of human ELG1 repair inhibitors, MMS stimulated; Potency, µM (doses to about 46.1 µM), usual class: inhibitors; HEK293T luciferase-tagged ELG1 level, MMS stimulated; 670 tested, 53% active; AID 624249; shares compounds with ELG1 DNA repair; note: nearly all actives have a fitted effect of over 60% in size
ELG1 5-FU = confirmation of ELG1 repair inhibitors: viability with 5FU; cell viability with 5-FU, ELG1-dependent repair; Potency, µM (highest dose often 46.1 µM), hits mostly cytotoxic; AID 624250; shares compounds with ELG1 DNA repair; 670 tested, under 10 active;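 note: ELG1-luc HEK293T cells cotreated with 5-fluorouridine at 10 µM final; viability measured 16 h after compound addition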
ELG1 MMS cell = confirmation of ELG1 repair inhibitors: viability with MMS. Cell viability with MMS, ELG1-dependent DNA repair. Potency, µM (top dose mostly 46.1 µM), usual class: cytotoxic. 670 tested, 33% active. shares compounds with ELG1 DNA repair;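 note: ELG1-luc HEK293T cells co-treated with 10 µM MMS; viability read 16 h after compound addition; nearly all actives have a fitted effect of over 60% in size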
Cell viab unstim = unstimulated viability counter-screen for ELG1 repair hits; AID 624252; cell viability counter-screen, unstimulated, luminescence; 900 tested, 8% active; shares compounds with ELG1 DNA repair; Potency, µM (highest dose often 45.9 µM), actives largely listed as cytotoxic;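 note: compound exposure lasted 16 hours before reading; nearly all actives have a fitted effect of over 55% in size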
FLuc biochem = firefly luciferase inhibition counter-screen; shares compounds with ELG1 DNA repair; purified firefly luciferase, luminescence counter-screen; Potency, µM (top dose mostly 57.5 µM), usual class: inhibitors; 350 tested, 10% active; AID 624253
Of the large screens only hits and unclear results are named; the others gave an inactive call (follow-up assays come after a bar, where shown). Unless noted, calls come from the whole dose curve; as a rule, active = well fitted curve in the direction sought with a large enough effect; inconclusive = small, poorly fitted or top-dose-only effect, or another doubt; inactive = no such curve, though single readings can be large; an effect the other way counts as inactive or inconclusive.

CCOc1ccc(NC(=O)CN(C)C(=O)C2CCN(c3ncnc4sc(C)c(C)c34)CC2)cc1OCC	ELG1 DNA repair 15µM | ELG1 FLuc counter inconclusive | ELG1 Luc conf 16µM | ELG1-Luc MMS 25µM | ELG1 5-FU inconclusive | ELG1 MMS cell inconclusive | Cell viab unstim inactive | FLuc biochem inactive
COc1ccc(C(=O)c2ccc(Br)cc2)cc1	ELG1 DNA repair 1.2µM | ELG1 Luc conf inactive | ELG1-Luc MMS inactive | ELG1 5-FU inactive | ELG1 MMS cell inactive | Cell viab unstim inactive
Cc1ccc(CN2C(=O)N/C(=C\c3ccc(N4CCOCC4)cc3)C2=O)cc1	ELG1 DNA repair inconclusive
COc1cc2c(C)nc3c(c(C)nn3-c3ccccc3)c2cc1OC	none
COc1cc(NC(=O)c2cc(-c3ccccc3)nc3c2cnn3C(C)C)cc(OC)c1OC	ELG1 DNA repair 3.7µM (no result: Sfp inh, Coupling enz) | ELG1 Luc conf 7.1µM | ELG1-Luc MMS inconclusive | ELG1 5-FU inconclusive | ELG1 MMS cell inconclusive | Cell viab unstim 25µM
COc1ccc(CNC(=O)CCSc2nc(-c3ccc4c(c3)OCO4)cc(C(F)(F)F)n2)cc1	Sfp inh 79µM, ELG1 DNA repair 3.3µM | ELG1 Luc conf 7.9µM | ELG1-Luc MMS inactive | ELG1 5-FU inconclusive | ELG1 MMS cell inactive | Cell viab unstim inactive
O=C1c2cccc(OCc3ccc(F)cc3)c2CCN1Cc1ccc(F)cc1	Sfp inh inconclusive, ELG1 DNA repair 4.11µM | ELG1 Luc conf 12.5µM | ELG1-Luc MMS 3.53µM | ELG1 5-FU inactive | ELG1 MMS cell 3.15µM | Cell viab unstim inconclusive
Cc1ccc(-c2nnc(SCC(=O)Nc3ccccc3F)o2)cc1	ELG1 DNA repair inconclusive | ELG1 FLuc counter 8.9µM | Cell viab unstim inconclusive | FLuc biochem 18µM
Cc1cn(C2OC(COC(=O)c3ccccc3)C(OC(=O)c3ccccc3)C2OC(=O)c2ccccc2)c(=O)[nH]c1=O (configuration not stated)	ELG1 DNA repair 4.6µM | ELG1 Luc conf 3.1µM | ELG1-Luc MMS inactive | ELG1 5-FU inconclusive | ELG1 MMS cell inconclusive | Cell viab unstim inactive
COc1ccc(S(=O)(=O)Nc2ccc3c(c2)C(=O)N([C@H](C)CO)C[C@H](C)[C@@H](CN(C)S(C)(=O)=O)O3)cc1	ELG1 DNA repair inconclusive (no result: Sfp inh, Coupling enz)
O=C1NC(=O)C2(CCCCCCCCCCC2)N1	none
Cc1ccnc(NC(c2cccnc2)c2ccc3cccnc3c2O)c1 (configuration not stated)	Sfp inh inconclusive, ELG1 DNA repair inconclusive
O=C1NC[C@H](c2ccccc2)OC(=O)[C@H](Cc2ccc(F)cc2)C/C=C\C[C@H]1CC(=O)N(CCO)Cc1ccccc1	ELG1 DNA repair 1.3µM (no result: Sfp inh, Coupling enz) | ELG1 Luc conf 5.6µM | ELG1-Luc MMS 2.8µM | ELG1 5-FU inconclusive | ELG1 MMS cell inconclusive | Cell viab unstim inconclusive
Nc1ccc2nc(SCC(=O)N3CCN(c4ccccc4)CC3)sc2c1	ELG1 DNA repair 2.6µM | ELG1 Luc conf inconclusive | ELG1-Luc MMS 7.9µM | ELG1 5-FU inactive | ELG1 MMS cell 7.1µM | Cell viab unstim inconclusive
COc1ccc(-c2csc(NC(=O)c3ccc(OCC(=O)N4CCOCC4)c(OC)c3)n2)cc1OC	ELG1 DNA repair 4.6µM | ELG1 Luc conf 4µM | ELG1-Luc MMS 14µM | ELG1 5-FU inconclusive | ELG1 MMS cell 25µM | Cell viab unstim 16µM
O=C(COC(=O)CCC(=O)c1cccs1)Nc1ccc(F)c(F)c1F	none (no result: Sfp inh, Coupling enz)
CCn1c(=O)n(CC)c2cc(S(=O)(=O)N3CCC(c4ccccc4)CC3)ccc21	ELG1 DNA repair inconclusive | ELG1 FLuc counter inactive | Cell viab unstim inconclusive | FLuc biochem inactive
CC(C)(NC(=O)c1ccccc1)c1nc2ccccc2s1	none (no result: Sfp inh, Coupling enz)
COc1ccc(C2=Nn3c(nnc3-c3ccncc3)SC2)cc1OC	ELG1 DNA repair inconclusive | ELG1 FLuc counter inactive | ELG1 Luc conf 7.9µM | ELG1-Luc MMS inactive | ELG1 5-FU inconclusive | ELG1 MMS cell inactive | Cell viab unstim inactive | FLuc biochem inactive
CN(C)c1ccc(/C=C2\C=Cc3ccccc32)c(F)c1	none (no result: Sfp inh, ELG1 DNA repair, Giardia kill, Coupling enz) | Cell viab unstim inactive
NC(=O)c1sc2nc3c(c(-c4cccs4)c2c1N)CCCCC3	ELG1 DNA repair 0.82µM | ELG1 FLuc counter inconclusive | ELG1 Luc conf 1.1µM | ELG1-Luc MMS 4.5µM | ELG1 5-FU inactive | ELG1 MMS cell inactive | Cell viab unstim inconclusive | FLuc biochem inactive
CC(C)CCn1c(SCC(=O)NC2CCS(=O)(=O)C2)nc2cc(Cl)ccc2c1=O (configuration not stated)	ELG1 DNA repair inconclusive (no result: Sfp inh, Coupling enz)
CC(=O)N1c2ccc(S(=O)(=O)N3CCC(C(=O)N4CCC(C)CC4)CC3)cc2CC1C (configuration not stated)	ELG1 DNA repair inconclusive
O=C(Nc1cc(Br)ccc1O)c1cnn2c(C(F)F)cc(C3CC3)nc12	ELG1 DNA repair 2.3µM | ELG1 Luc conf 1µM | ELG1-Luc MMS inactive | ELG1 5-FU inconclusive | ELG1 MMS cell inactive | Cell viab unstim inconclusive
COc1ccc2[nH]c(=O)c(CN(CCN(C)C)C(=O)NCc3ccccc3)cc2c1	none
Cc1ccc(NC(=O)Nc2ccc(C(=O)N3CCOCC3)cc2)cc1	none
CCOC(=O)C1=C(C)NC(SCC(=O)O)=C(C#N)C1c1ccco1 (configuration not stated)	none
COc1ccc2c(C)cc(SCC(=O)N3CCOCC3)nc2c1	none | ELG1 FLuc counter inactive | Cell viab unstim inconclusive | FLuc biochem inconclusive
CC(C)NC(=O)CSc1nc2ccccc2n1CC(=O)N(C(C)C)C(C)C	none
c1ccc(Cn2nnnc2C(c2cccnc2)N2CCN(C3CCCCC3)CC2)cc1 (configuration not stated)	ELG1 DNA repair 3.3µM | ELG1 Luc conf inconclusive | ELG1-Luc MMS inconclusive | ELG1 5-FU inactive | ELG1 MMS cell inactive | Cell viab unstim inactive
CC1(C)Cc2c(c(N3CCOCC3)nc3sc(C(=O)N4CCCCC4)c(N)c23)CO1	Sfp inh 16µM, ELG1 DNA repair 0.21µM | ELG1 FLuc counter inactive | ELG1 Luc conf 0.45µM | ELG1-Luc MMS inactive | ELG1 5-FU inconclusive | ELG1 MMS cell inactive | Cell viab unstim inactive | FLuc biochem inactive
